DT40 TDP1 CPT – growth inhibition of DT40 Tdp1-/-;hTDP1 cells with camptothecin (screen for TDP1 inhibitors); chicken DT40 Tdp1-/-;hTDP1 cells + 20 nM CPT, ATP luminescence, 48 h; Potency, µM (titrated, usually from 46.2 µM), for the others: at the top dose activity change, negative = growth inhibition, usual class: inhibitors; 420,000 compounds, 12% hits; note: nearly all actives have a fitted effect of over 55% in size
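Cell growth measured by CellTiter-Glo luminescence after a minimum 48 h, 37 C compound exposure with 20 nM CPT in Tdp1-knockout DT40 cells stably expressing hTDP1, seeded 400/well; qHTS titration format.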
KB-V1 cytotox – KB-V1 MDR subline cytotoxicity | KB-V1 MDR cells viability, CellTiter-Glo, 72 h | 400,000 compounds, 3.4% hits | AID 1347076 | Potency, µM (doses to about 46.1 µM), usual class: cytotoxic; note: nearly all actives have a fitted effect of over 60% in size
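Readout: CellTiter-Glo luminescence, 10 min after addition. Cells: KB-V1 MDR subline, 72 h at 37 degrees C with compound. Analysis: corrected, normalized data fitted to concentration-effect curves.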
HT1080NT lethal – kills 2HG-producing HT-1080-NT fibrosarcoma cells; AID 686970; HT-1080-NT fibrosarcoma viability, CellTiter-Glo ATP luminescence, 48 h; 360,000 compounds, 1.6% hits; Potency, µM (series often up to 46.1 µM), for the others: top-dose activity, negative = less viability, usual class: cytotoxic;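 note: NT is the 2HG producing partner of a matched IDH1 knockdown line; 0% = DMSO-treated cells and -100% = media-only wells without cells; nearly all actives have a fitted effect of over 55% in size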
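Compounds were tested in concentration-response format on HT-1080-NT cells for 48 hours at 37 degrees C. Cell viability came from CellTiter-Glo luminescence; curves were classified by r2, response magnitude and activity.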
HT1080 IDH1KD tx – kills HT-1080 cells with IDH1 knockdown; Potency, µM (top dose mostly 46.1 µM), without a hit: at the top dose activity, negative = toxicity, actives largely listed as cytotoxic; AID 686971; HT-1080 IDH1 knockdown viability, ATP luminescence, 48 h; 360,000 compounds, 2% hits;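 note: 0% = DMSO wells and -100% = cell-free medium wells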
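IDH1KD HT-1080 cells, 750/well, RPMI + 5% FBS; compound pinned after 2 h settling; 48 h, 37 °C; CellTiter-Glo luminescence; % activity normalised to DMSO and no-cell wells; curves fitted, classed by r2 and efficacy.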
KB-3-1 tox – kills parental KB-3-1 adenocarcinoma cells; KB-3-1 viability, CellTiter-Glo ATP luminescence, 72 h; Potency, µM (highest dose often 46.1 µM), most hits filed as cytotoxic; 400,000 compounds, 1.4% hits; note: nearly all actives have a fitted effect of over 60% in size
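KB-3-1 parental drug-naive adenocarcinoma cells in DMEM/10% FBS, incubated 72 h at 37 C with pin-transferred compounds across a concentration series. Viability by CellTiter-Glo luminescence; concentration-response curves fitted after normalization.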
DT40 TDP1 no CPT – qHTS for Inhibitors of human tyrosyl-DNA phosphodiesterase 1 (TDP1): qHTS in cells in absence of CPT; DT40 Tdp1-/- hTDP1 cells, no CPT, ATP luminescence, 48 h; Potency, µM (doses to about 46.2 µM), for the others: at the highest dose activity change, negative = growth inhibition, usual class: inhibitors; 420,000 compounds, 15% hits; AID 686978, 2013; note: nearly all actives have a fitted effect of over 55% in size
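Growth kinetics read by CellTiter-Glo luminescence after ≥48 hr at 37 °C. Cells: DT40 Tdp1-/- stably carrying human TDP1, 400 per well, compound exposure in the absence of CPT (DMSO vehicle).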
Numbers without * were called inactive; i = inactive; ? = inconclusive; nt = not tested or not shown. Rows were chosen to be rich in hits. Some 19% of all compounds tested hit in one or more screens of this group. Calls come from the whole dose curve; as a rule, active = well fitted curve in the direction sought with a large enough effect; inconclusive = small, poorly fitted or top-dose-only effect, or another doubt; inactive = no such curve, though single readings can be large; an effect the other way counts as inactive or inconclusive. Unless noted, % is set by controls: 0 for no effect and ±100 for the full control effect; potency is the fitted concentration of half-maximal effect.

SMILES	DT40 TDP1 CPT	KB-V1 cytotox	HT1080NT lethal	HT1080 IDH1KD tx	KB-3-1 tox	DT40 TDP1 no CPT
CCN1CCN(c2nc3ccccc3s2)CC1	1%	i	3%	5%	i	-2%
COc1cccc(-n2c(O)c(C=NCCN3CCNCC3)c(=O)[nH]c2=S)c1	15%	i	7%	19%	i	-6%
COc1ccc(CNS(=O)(=O)c2cc3c(cc2C)N(C)CCO3)cc1	?	i	4%	-27%	?	15µM*
CCN1C(=O)c2ccccc2Sc2ccc(NC(=O)Cc3ccc(OC)c(OC)c3)cc21	?	?	nt	nt	i	?
CC1(C)[C@@H](O)C[C@H]2[C@](C)(O)[C@@H]3CC[C@H]4[C@@H](O)[C@@]3(C[C@@H](O)[C@@]21O)C[C@@]4(C)O	-2%	nt	nt	nt	nt	6%
O=[N+]([O-])c1ccccc1	7%	nt	nt	nt	nt	10%
CN1C(=O)CC(=O)N(c2ccccc2)c2cc(Cl)ccc21	-18%	nt	nt	nt	nt	-12%
COc1cccc(-n2c(CN3CCN(C)CC3)nc3ccc([N+](=O)[O-])cc3c2=O)c1	?	i	2%	1%	i	?
O=C(c1ccc(Cl)cc1)C1CCCN(Cc2cccc3ncccc23)C1 (stereo not given)	18µM*	?	?	?	?	15µM*
CCc1ccc(CNC(=O)c2ccc3c(c2)N=C(C)c2cc(C)ccc2S3)cc1	12µM*	i	nt	nt	?	5.8µM*
COC(=O)C1=C(c2ccccc2OCc2ccccc2)C[C@@H]2CC[C@H]1N2C(=O)NCc1ccc(OC)c(OC)c1	16µM*	i	-1%	-17%	i	21µM*
Cc1cc(C)[n+](C2C3CC4CC(C3)CC2C4)o1 (stereo not given)	-29%	?	4%	1%	i	21µM*
CCC(c1ccc(C)cc1)N1C(=O)C2C3CCC(O3)C2C1=O (stereo not given)	-6%	?	1%	-13%	i	-1%
COc1ccc2c(c1)CC[C@@H]1[C@@H]2CC[C@]2(C)[C@@H](NCCCCCCN3C(=O)C=CC3=O)CC[C@@H]12	?	nt	nt	nt	nt	22µM*
CCCCCC1C(=O)O[C@H](C)[C@@H](NC(=O)c2cccc(NC=O)c2O)C(=O)OC(C)C1OC(=O)CC(C)C (stereo not given in full)	0.046µM*	nt	nt	nt	nt	0.046µM*
CCc1nc2ccc(C(=O)NCCN3CCNC3=O)cn2c1N(CC)Cc1cccc(Br)c1	?	i	3%	-9%	i	?
COc1cccc2c1N=C1CCCC3CN(C(C)=O)CCC123 (stereo not given)	-7%	i	0%	6%	i	-10%
Cc1ccc(Cn2cccc(C(=O)Nc3nnc(C)s3)c2=O)cc1	-23%	i	nt	nt	?	-22%
O=C(/C=C/c1ccc(Cl)cc1)N[C@@]12CCC(=O)[C@@H]3Oc4c(O)ccc5c4[C@@]31CCN(CC1CC1)C2C5	13µM*	nt	nt	nt	nt	10µM*
CC(C)[C@H](N)C(=O)OCC(CO)OCn1cnc2c(=O)[nH]c(N)nc21 (stereo not given in full)	13µM*	nt	nt	nt	nt	11µM*
C[C@]12CCC(=O)CC1CCC1C2CC[C@]2(C)C(OC(=O)CCC(=O)O)CCC12 (stereo not given in full)	17%	i	9%	6%	i	-29%
CC12CCC3C(CC=C4CC(O)CCC43C)C1CC(=CN1CCOCC1)C2=O (stereo not given)	2%	i	-6%	-17%	i	-13%
CN(C)C=C1C(=O)N(C2CCCCC2)C(=O)N(C2CCCCC2)C1=O	16µM*	?	?	?	i	?
NC(Cc1ccccc1)c1csc(Nc2ccccn2)n1 (stereo not given)	?	i	?	?	i	?
COP(=O)(NC(=O)C(Cl)(Cl)Cl)OC	-3%	?	-3%	0%	i	-16%
SMILES	DT40 TDP1 CPT	KB-V1 cytotox	HT1080NT lethal	HT1080 IDH1KD tx	KB-3-1 tox	DT40 TDP1 no CPT
CCOC(=O)c1c(NC(=O)C(c2ccccc2)c2ccccc2)sc2c1C1CCN2CC1	21µM*	23µM*	-24%	-1%	?	23µM*
CN1C(=O)NC(=O)[C@]2(Cc3ccccc3N3CCN(c4ccccc4)CC32)C1=O (stereo not given in full)	?	i	1%	0%	i	?
CCC(C)(S(=O)(=O)CC)S(=O)(=O)CC	3%	nt	nt	nt	nt	-3%
O=Nc1c(-c2ccccc2)n(O)[n+]([O-])c1-c1ccccc1	?	i	9%	8%	i	21µM*
COC(=O)C1=C(c2ccc(OC(F)(F)F)cc2)C[C@@H]2CC[C@H]1N2C(=O)NCc1ccc(F)cc1	18µM*	i	-2%	-7%	i	21µM*
CCCCCSc1cc(OC)c(CCNC)cc1OC	16µM*	i	?	21µM*	i	16µM*
CN1CC=C(c2c[nH]c3ccccc23)CC1	-30%	i	-18%	5%	i	-18%
COC(=O)C1=C(c2cccc(NC(C)=O)c2)C[C@@H]2CC[C@H]1N2C	-1%	i	16%	12%	i	-7%
O=C1/C(=C\c2ccccc2)C[C@@]2(O)[C@H]3Cc4ccc(O)c5c4[C@@]2(CCN3CC2CC2)[C@@H]1O5	2.4µM*	nt	nt	nt	nt	2.7µM*
C[C@H]1CN([C@@H](C)CO)C(=O)c2cc(NC(=O)C3CCCCC3)ccc2O[C@H]1CN(C)Cc1ccc(-c2ccccc2)cc1	?	i	-28%	-21%	?	?
COCCNC(=O)N1[C@H]2CC[C@@H]1C(C(=O)OC)=C(c1cccc(C#N)c1)C2	-2%	i	0%	4%	i	-5%
COc1cc(/C=N/Nc2ccc(S(N)(=O)=O)cc2)cc(OC)c1OC	?	i	-11%	-6%	i	21µM*
Cc1noc(C)c1CSCC(=O)Nc1ccc(C#N)c(Cl)c1	?	i	-6%	0%	i	?
COC(=O)C1=C(c2ccc(OCc3ccccc3)cc2)C[C@@H]2CC[C@H]1N2C(=O)NCCCCc1ccccc1	?	?	-21%	-11%	?	18µM*
O=P(Nc1ccccc1)(Nc1ccccc1)Oc1ccc(Cl)cc1	-37%	?	-1%	?	i	-17%
Cc1ccc(-n2c(=O)[nH]c3ccc(Br)cc3c2=O)cc1	-28%	?	nt	nt	i	-21%
O=[N+]([O-])c1ccc(Oc2ccc(N=C=S)cc2)cc1	?	nt	nt	nt	nt	12µM*
O=S1(=O)N(Cc2ccccc2Cl)CCCN1Cc1ccccc1Cl	16µM*	i	nt	nt	i	?
C=C(CO)CC1CC(O)[C@]2(C)OC3CC4OC5C[C@]6(C)O[C@]7(C)CCC8OC9C[C@]%10(C)OC%11C(C)=CC(=O)OC%11CC%10OC9C[C@@H](C)C8OC7CC6O[C@]5(C)C/C=C\C4OC3CC2O1 (stereo not given in full)	23µM*	?	8%	8%	?	16µM*
